Laboratory results taken from PubChem BioAssay (Tox21).
Where “and” joins values, the source holds several entries; their conditions need not be identical. Equal entries are not always repeated. Records with an inconclusive call do not appear. A call without a number means that no potency is given here. Calls of active or inactive are those of the source. Unless noted, the call rests on the fitted dose curve; in most records, active means well fitted curve in the direction sought with a large enough effect in the repeat runs; inconclusive means weak or mixed curves; inactive means no such curve, though single readings can be large; an effect the other way counts as inactive or inconclusive.

Key:
[1] = qHTS assay for small molecule agonists of the p53 signaling pathway (AID 651631; calls by dose curve; further: nearly all actives have a fitted effect of over 15% in size; further: potency means the concentration at half of the fitted maximal effect)
Outline: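 Beta-lactamase reporter activity under p53 response elements was quantified in HCT-116 cells by FRET fluorescence, following 16 h incubation with test compounds at 37 °C and 2 h substrate development at room temperature.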

[2] = qHTS assay for small molecules that induce genotoxicity in human embryonic kidney cells expressing luciferase-tagged ATAD5 (AID 651632); further: nearly all actives have a fitted effect of over 15% in size
Outline: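 Reporter cells (HEK293T) express luciferase-tagged ATAD5, a protein that accumulates after DNA damage. Treat 16 hr at 37C/5% CO2, add Amplite, wait 30 min at RT, and read luminescence.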

[3] = qHTS assay for small molecule agonists of the p53 signaling pathway - cell viability (AID 651633; calls by dose curve;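 further: p53RE-bla HCT reporter cells with a stable beta-lactamase p53 reporter; series mostly up to about 83 µM; nearly all actives have a fitted effect of over 30% in size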)
Outline: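 p53RE-bla cells were treated with compound for 16 hours at 37 C. Cytotoxicity was then measured as CellTiter-Glo luminescence after 30 min at room temperature.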

[4] = qHTS assay for small molecules that induce genotoxicity in human embryonic kidney cells expressing luciferase-tagged ATAD5 - cell viability (AID 651634; calls by dose curve; further: nearly all actives have a fitted effect of over 25% in size)
Outline: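 Seeding of 2,000 HEK293T ATAD5-luciferase cells per well preceded pin-tool compound transfer. Plates sat 15.5 hr at 37C under 5% CO2, then fluorescence was read after 30 min with CellTiter-Fluor.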

[5] = qHTS assay for small molecule disruptors of the mitochondrial membrane potential - cell viability (AID 720634; calls by dose curve;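 further: human HepG2 liver cancer cells; series mostly up to about 83 µM; nearly all actives have a fitted effect of over 20% in size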)
Outline: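 Measuring cytotoxicity alongside mitochondrial potential, the screen quantified ATP by luminescence in HepG2 cells after 1 hr compound incubation and a 30 min room-temperature CellTiter-Glo step.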

[6] = qHTS assay to test for compound auto fluorescence at 590 nm (red) in HepG2 cells (AID 720674)
Outline: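 HepG2 cells, 2,000 per well in MEM with 10% FBS, attached overnight at 37 C, then got 23 nL compound or DMSO. After 1 hr at 37 C, 5% CO2, red fluorescence was read at 540/590 nm against Rose Bengal sodium as reference.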

[7] = qHTS assay to test for compound auto fluorescence at 535 nm (green) in HepG2 cells (AID 720675)
[8] = qHTS assay to test for compound auto fluorescence at 460 nm (blue) in HEK293 cells (AID 720678)
Outline: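 Intrinsic compound fluorescence is recorded in live HEK293 cultures after overnight incubation at 37C, 5% CO2, using excitation 405 nm and emission 460 nm. Values are referenced to triamterene.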

[9] = qHTS assay to test for compound auto fluorescence at 590 nm (red) in HEK293 cells (AID 720679)
Outline: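 Red autofluorescence, HEK293 cells: 2,000 cells/well; attach 4-5 hr 37C; add 23 nL cpd or DMSO; incubate o/n 37C 5% CO2; read Ex540/Em590; Rose Bengal sodium reference.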

[10] = qHTS assay for small molecule disruptors of the mitochondrial membrane potential (AID 720635)
Outline: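 HepG2 cells exposed to compound 1 hr at 37C, then Mito-MPS dye 30 min. Ratio read of aggregate (540/590 nm) versus monomer (490/535 nm) fluorescence.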

Row | Compound | Potency [1] | Potency [2] | Potency [3] | Potency [4] | Potency [5] | outcome [6] | Potency [7] | Potency [8] | outcome [9] | Potency [10]
1 | O=C1OC(=O)c2cc(-c3ccc4c(c3)C(=O)OC4=O)ccc21 | inactive | inactive | inactive | inactive | inactive | inactive | inactive | inactive | inactive | 
2 | OCC1(CO)COC(C(Cl)(Cl)Cl)OC1 | inactive | inactive | inactive | inactive | inactive |  | inactive | inactive | inactive | inactive
3 | CCCCCN=C(N)N/N=C/c1c[nH]c2ccc(OC)cc12 | inactive | inactive | inactive | inactive | inactive | inactive |  | inactive | inactive | inactive
4 | CC(C)(Oc1ccc(C2CCCc3ccccc32)cc1)C(=O)O (stereo not drawn) | inactive | inactive | inactive | inactive |  | inactive | inactive | inactive | inactive | inactive
5 | O=C(O)COc1ccc(C(=O)c2cccs2)c(Cl)c1Cl | inactive | inactive | inactive | inactive | inactive | inactive |  | inactive | inactive | inactive
6 | Cc1cc(=O)c(C(=O)N[C@@H](C(=O)N[C@@H]2C(=O)N3C(C(=O)O)=C(CSc4nnnn4C)CS[C@H]23)c2ccc(O)cc2)c[nH]1 | inactive | inactive | inactive | inactive | inactive | inactive | inactive | inactive | inactive | 
7 | COc1cc([C@@H]2c3cc4c(cc3[C@@H](O[C@@H]3O[C@@H]5CO[C@@H](C)O[C@H]5[C@H](O)[C@H]3O)[C@H]3COC(=O)[C@H]23)OCO4)cc(OC)c1O | 1.88 µM (active) and 761 nM (active) | inactive | inactive | inactive | inactive |  | inactive | inactive | inactive | 
8 | Cc1cc(C(=O)NCCc2ccc(S(=O)(=O)NC(=O)NN3CCCCCC3)cc2)no1 | inactive | inactive | inactive | inactive | inactive |  | inactive | inactive | inactive | inactive
9 | COC(=O)C(CN)c1c[nH]c2ccc(OC)cc12 (stereo not drawn) | inactive | inactive | inactive | inactive | inactive | inactive |  | inactive | inactive | inactive
10 | CN[C@@H]1[C@@H](O[C@H]2O[C@H](CO)[C@@H](N)[C@H](O)[C@H]2O)O[C@H]2C[C@@H](N)[C@@H](O[C@H]3[C@H](O)[C@@H](O)[C@H](N)C[C@@H]3N)O[C@@H]2[C@@H]1O | inactive | inactive | inactive | inactive | inactive | inactive | inactive | inactive | inactive | 
11 | CCN(CC)CCOC[C@H]1O[C@@H](O)[C@H](OCCN(CC)CC)[C@@H](O)[C@@H]1O | inactive | inactive | inactive | inactive | inactive | inactive |  | inactive | inactive | inactive
12 | CC1CCCC(C)N1NC(=O)c1ccc(Cl)c(S(N)(=O)=O)c1 (stereo not drawn) | inactive | inactive | inactive | inactive | inactive |  | inactive | inactive | inactive | inactive
13 | O=C(O)c1cc2cc(Cc3cccnc3)ccc2o1 | inactive | inactive | inactive |  | inactive | inactive | inactive | inactive | inactive | inactive
14 | CN1[C@@H](CC(=O)c2ccccc2)CCC[C@H]1C[C@H](O)c1ccccc1 | inactive | inactive | inactive | inactive |  |  |  | inactive | inactive | 
15 | CC(C)(C)C(=O)OCC(=O)[C@H]1CC[C@H]2[C@@H]3CCC4=CC(=O)CC[C@]4(C)[C@H]3CC[C@]12C | inactive | inactive | inactive |  | inactive | inactive | inactive | inactive | inactive | inactive
16 | CCOC(=O)[C@H](CCc1ccccc1)N[C@@H](C)C(=O)N1[C@H](C(=O)O)C[C@H]2CCCC[C@@H]21 | inactive | inactive | inactive |  | inactive | inactive | inactive | inactive | inactive | inactive
17 | C[C@@H]1O[C@@H](OC[C@H]2O[C@@H](Oc3c(-c4ccc(OCCO)c(OCCO)c4)oc4cc(OCCO)cc(O)c4c3=O)[C@H](O)[C@@H](O)[C@@H]2O)[C@H](O)[C@H](O)[C@H]1O | inactive | inactive | inactive |  | inactive | inactive | inactive |  | inactive | inactive
18 | Nc1nc(/C(=C/CC(=O)O)C(=O)N[C@@H]2C(=O)N3C(C(=O)O)=CCS[C@H]23)cs1 | inactive | inactive | inactive |  | inactive | inactive |  | inactive | inactive | inactive
19 | O=c1[nH]c(=O)n([C@H]2C[C@H](O)[C@@H](CO)O2)cc1/C=C/Br | inactive | inactive | inactive |  | inactive | inactive | inactive | inactive | inactive | inactive
20 | NC(=O)[C@@H]1CCCN1C(=O)[C@H](Cc1cnc[nH]1)NC(=O)[C@@H]1CCC(=O)N1 | inactive | inactive | inactive | inactive |  | inactive | inactive | inactive | inactive | inactive
21 | CC12CCC(C[N+](C)(CCC[N+](C)(C)C)C1)C2(C)C (stereo not drawn) | inactive | inactive | inactive |  | inactive | inactive | inactive | inactive | inactive | inactive
